GPR151 ag: activators of human GPR151, primary screen, cell-based, PathHunter beta-arrestin, luminescence; activation, % at 11.2 µM; AID 1508602, 2020; PathHunter beta-arrestin GPR151 cells; 1% of 650,000 active; G-protein coupled receptor 151 (Homo sapiens), Q8TDV0; in the data active = activation above about 4.9%;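 note: 0% = median of compound wells and 100% = cells with positive control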
FBW7 activator: FBW7 E3 ligase activators, primary screen, biochemical, AlphaScreen, human; F-box/WD repeat-containing protein 7 (Homo sapiens), Q969H0; AlphaScreen FBW7–phospho-cyclin E peptide binding, activator screen; normalized activity (activation), % at 26.1 µM; 0.13% of 650,000 active; AID 1259310, 2017; in the data active = normalized activity above about 1.9%;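 note: purified mutant Fbw7 with reduced substrate affinity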
MITF inh: MITF inhibitors, primary screen, biochemical, AlphaScreen, human; Microphthalmia-associated transcription factor (Homo sapiens), O75030; AlphaScreen MITF homodimerization, bead proximity signal; inhibition, % at 2.6 µM; 0.91% of 650,000 active; in the data active = inhibition above about 50%;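 note: 0% = vehicle wells with protein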
TEAD-YAP inh: TEAD-YAP interaction inhibition, primary screen, TEAD-YAP interaction inhibitor project, luminescence, HEK-TIYL cells | 1.4% of 640,000 active | TEAD-Gal4/YAP UAS-luciferase luminescence | inhibition, % at 9.12 µM; in the data active = inhibition above about 32%;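 note: 0% = median of test compound wells and 100% = reference inhibitor wells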
An asterisk follows results filed as active. Hits are enriched below; roughly 3.4% of the tested compounds scored in any of these assays.

SMILES	GPR151 ag	FBW7 activator	MITF inh	TEAD-YAP inh
CCCCC(CC)CNC(=O)/C=C/C(=O)O (centres undefined)	1	0	17	-4
Cc1ccc(CN2CCNC(=O)C2CC(=O)N2CCCN(c3ncccn3)CC2)o1 (centres undefined)	1	0	-17	-1
CCOC(=O)C1=c2s/c(=C/c3ccccc3Cl)c(=O)n2C(N)=C(C#N)C1c1ccccc1Cl (centres undefined)	0	0	-1	-4
CCN1C=C/C(=C/c2cccc[n+]2C)c2ccccc21	0	0	-5	82*
O=C(NCc1cccc(Cl)c1)c1ccc(Cn2nnc3ccccc3c2=O)cc1	1	0	15	1
CCN1CCN(c2ncc(-c3ccccc3)cc2C=O)CC1	2	0	-2	36*
CCOc1cc(-c2nc3cnccn3c2NCCOC)ccc1O	0	6.3*	24	-1
O=C(Nc1ccc2nc(NC(=O)c3ccccc3Cl)sc2c1)c1ccccc1Cl	0	0	12	49*
CC(=O)Nc1ccc(/C=c2\sc3nc4ccccc4n3c2=O)cc1	0	0	11	57*
CCC(=O)Nc1ccc(C2=NNC(=NC3CC3)SC2)cc1	-3	0	-2	51*
O=C(Nc1cccc(Cl)c1)c1ccc(Nc2nc(-c3ccccc3)c3ccccc3n2)cc1	0	1	6	-1
CCCC1=[N+](CC(=O)c2ccc(C)cc2)CCn2c(C)ccc21	-1	1	7	30
CCc1c(C)sc2ncn(C3CCN(C(=O)CCn4nc(C)cc4C)CC3)c(=O)c12	1	0	5	1
O=C(Nc1ccc(N2CCOCC2)cc1)c1csc(Br)n1	-10	0	19	52*
CC(=O)c1cccc(-c2nc(N)c3ncn(-c4ccsc4)c3n2)c1	0	0	-7	56*
CCCc1cc(=O)n(-c2ccc([N+](=O)[O-])cc2)[nH]1	0	0	1	3
NC(=O)c1ccccc1Nc1ncnc2c1nc1n2CCCCC1	1	0	-11	48*
C1=Nc2c(ccc3ccccc23)Oc2cc(Oc3ccccc3)cc(Oc3ccccc3)c21	-1	0	-7	-2
Nc1nc(Nc2ccc(-n3ccnc3)cc2)nc2c1ncn2-c1ccsc1	1	0	6	24
O=C1COc2cc(S(=O)(=O)N3CCC(Cc4ccccc4)CC3)ccc2N1	1	1	10	3
COc1ccccc1N1C(=O)c2ccc(Oc3ccc(NC(=O)CCS(=O)(=O)c4ccc(Br)cc4)cc3)cc2C1=O	1	0	9	7
COc1ccc(C)cc1NC(=O)CSc1nc2cc3c(cc2cc1C#N)OCCO3	0	0	5	67*
O=C1N(Cc2cccnc2)C[C@@H]2C[C@@H](c3c(F)cccc3Cl)N3CCC[C@@]123	3	0	-3	6
CCN1CCN(C(=O)C(c2ccccc2)c2ccccc2)CC1	-2	0	-4	2
Cc1ccc(-c2c3cc(O)c(=O)cc-3oc3cc(O)c(O)cc23)cc1	1	0	102*	5
SMILES	GPR151 ag	FBW7 activator	MITF inh	TEAD-YAP inh
N/C(CC(=O)NC1CCCCC1)=N\OCC(=O)NC(c1ccccc1)c1ccccc1	1	0	12	9
CN(C)c1ccc(-c2ccc3ccccc3n2)cc1	-7	1	5	76*
CCOC(=O)c1cnc2ccc(C)cc2c1NCCN1CCOCC1	-1	0	-2	-6
CC(=O)Nc1ccc(NC(=O)c2ccnc(-c3ccc(C(=O)N4CCN(C)CC4)cc3)c2)cc1	4	0	-5	-4
CCOC(=O)C(F)(C(=O)OCC)c1ccccc1	1	0	8	1
O=C(NC1CCCCCC1)c1cccc(N2CCCC2=O)c1	-1	0	-12	61*
CCc1cc(N2CCCC2)n2nc3nc(C)cc(C)c3c2n1	0	1	-1	3
CC(=O)NC(c1ccc(C(C)C)cc1)c1ccc2cccnc2c1O (centres undefined)	3	-1	24	83*
CC(C)C(=O)NCC1CCC2(CCN(Cc3cccc(Cl)c3)CC2)O1 (centres undefined)	2	0	1	2
CCOc1ccc(-c2cn(-c3ccccc3)c3[n+]2CCS3)cc1	3	0	7	65*
Cc1ccc(C2CC(=O)Nc3ccc4ccccc4c32)cc1 (centres undefined)	-1	0	17	2

Screens as filed in PubChem BioAssay.
